BLM inh: Bloom syndrome helicase (human) inhibition. actives 0.2% (n = 350,000). P54132. AID 2528. Potency, µM (highest dose often 56.1 µM), actives largely listed as inhibitors. recombinant BLM DNA unwinding, fluorescence dequenching; also: nearly all actives have a fitted effect of over 35% in size
Tb PGK inh: blocks T. brucei phosphoglycerate kinase. P07378. PGK/GAPDH coupled, Kinase-Glo luminescence, 60 min. Potency, µM (titrated, usually from 57.5 µM), usual class: inhibitors. actives 0.043% (n = 380,000). AID 602233; also: nearly all actives have a fitted effect of over 60% in size
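Luminescent ATP detection (Kinase-Glo Plus) follows a 60-minute room-temperature incubation, with wells lacking PGK as controls. Buffer: 100 mM TEA (pH 7.6), 5 mM MgCl2, 0.01% Tween-20. Coupling enzyme GAPDH (100 nM final) supplies unstable 1,3-BPG in-well.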
RECQ1 inh: inhibitors of human RECQ1 DNA helicase. P46063. RECQ1 DNA unwinding, red fluorescence kinetic read. AID 2549. Potency, µM (titrated, usually from 57.3 µM), most hits filed as inhibitors. actives 0.54% (n = 240,000); also: nearly all actives have a fitted effect of over 30% in size
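RECQ1T1 50 nM; forked duplex (20 bp + 30-nt ss tails) 200 nM, ATP 2 mM final; pH 8.0, 2 mM MgCl2, 2.5 ug/ml poly(dI-dC); 15 min compound preincubation; discontinuous kinetic read over 2 h at RT.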
FEN1 inhibitor: human FEN1 inhibition | Recombinant FEN1 flap cleavage, fluorescence, 15 min | Potency, µM (doses to about 114 µM), hits mostly inhibitors | actives 0.35% (n = 390,000) | AID 588795; also: nearly all actives have a fitted effect of over 65% in size
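Reaction started by adding substrate (50 nM final) to 10 nM enzyme after 15 min room-temperature compound preincubation. Reads at 0 and 15 min, with data normalized and fitted to a four-parameter Hill equation.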
GLS inhibitor: inhibitors of human glutaminase (GLS). GLS enzymatic activity, qHTS titration. Potency, µM (highest dose often 45.5 µM), hits mostly inhibitors. actives 0.21% (n = 410,000). O94925
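Two-point fluorescence kinetic (t0, 30 min RT) for hKGA; glutamate detected via glutamate oxidase–HRP–Amplex Red. Substrate: 1 mM L-glutamine solution; buffer 45 mM KH2PO4, pH 8.2.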
APEX1 inh: blocks human APE1 abasic DNA cleavage | actives 0.35% (n = 350,000) | P27695 | recombinant APE1, TAMRA/BHQ-2 abasic DNA cleavage fluorescence | AID 2517 | Potency, µM (titrated, usually from 65.8 µM), most hits filed as inhibitors; also: nearly all actives have a fitted effect of over 55% in size
Target sequence (P27695 whole entry, looked up): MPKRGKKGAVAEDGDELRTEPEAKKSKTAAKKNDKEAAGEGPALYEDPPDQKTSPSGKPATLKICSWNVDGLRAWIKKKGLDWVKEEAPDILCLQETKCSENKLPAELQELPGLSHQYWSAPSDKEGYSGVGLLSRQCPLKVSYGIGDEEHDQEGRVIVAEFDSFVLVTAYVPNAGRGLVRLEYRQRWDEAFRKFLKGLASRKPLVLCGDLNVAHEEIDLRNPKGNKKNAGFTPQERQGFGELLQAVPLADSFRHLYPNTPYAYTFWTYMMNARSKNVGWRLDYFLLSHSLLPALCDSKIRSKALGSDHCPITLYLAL
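Quantitative HTS: incision of a TAMRA/BHQ-2 double-stranded substrate bearing a tetrahydrofuran abasic site by 0.75 nM APE1 raises fluorescence. Substrate 50 nM final, added after 15 min compound preincubation at room temperature; progress as third-minus-first kinetic read difference.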
GLS hit conf: confirmation of human glutaminase inhibitors; shares compounds with GLS inhibitor; biochemical glutaminase enzyme inhibition assay; Potency, µM (highest dose often 46.1 µM), most hits filed as inhibitors; 35 tested, under 10 active; AID 624261; calls by dose curve
HRP GOx counter: coupled enzyme interference in glutaminase inhibitor counterscreen | activity change, negative = inhibition, % at 46.1 µM | shares compounds with GLS inhibitor | HRP/glutamate oxidase coupled Amplex Red fluorescence counterscreen | 35 tested, under 10 active
HEK293 tox: reduces HEK-293 viability in glutaminase inhibitor counter-screen | shares compounds with GLS inhibitor | HEK-293 viability, CellTiter-Glo luminescence, 24 h | activity change, negative = cytotoxicity, % at 46.1 µM | 35 tested, under 10 active | AID 624264
Hits are given with their value. Only some compounds are listed: those with a hit (about 0.86% of all), similar ones and a draw of the others. Unless noted, calls follow the shape of the dose curve; as a rule, active = well fitted curve in the direction sought with a large enough effect; inconclusive = small, poorly fitted or top-dose-only effect, or another doubt; inactive = no such curve, though single readings can be large; an effect the other way counts as inactive or inconclusive.

What do the screens show for `O=C(O)c1cccc2c1C(=O)c1ccccc1C2=O`?
BLM inh: inactive; Tb PGK inh: inactive; RECQ1 inh: inactive; FEN1 inhibitor: inactive; GLS inhibitor: inactive; APEX1 inh: inactive

How did O=C(COc1ccccc1C(=O)Nc1cccc(F)c1)Nc1ccc(Br)cc1 do in these assays?
FEN1 inhibitor: inactive

How did CN(C)c1ccc(/C=C2/CCc3ccccc32)cc1 do in these assays?
FEN1 inhibitor: inactive

What do the screens show for `CCOC(=O)COc1ccc([N+](=O)[O-])cc1-c1ccnc2cc(-c3ccc(C)cc3)nn12`?
BLM inh: inactive; Tb PGK inh: inactive; FEN1 inhibitor: inactive; GLS inhibitor: inactive

Results for COc1ccc(-n2cccc2/C=C2\C(=N)N3N=C(C(C)C)SC3=NC2=O)cc1 ?
BLM inh: inactive; Tb PGK inh: inactive; RECQ1 inh: inactive; FEN1 inhibitor: inactive; GLS inhibitor: inactive; APEX1 inh: inactive

What do the screens show for `COc1ccc(/C=C2/SC(=S)N(NS(=O)(=O)c3ccccc3)C2=O)cc1`?
BLM inh: inactive; Tb PGK inh: inactive; FEN1 inhibitor: inactive; GLS inhibitor: inconclusive; APEX1 inh: inactive

What do the screens show for `COc1ccc(OC)c(S(=O)(=O)Nc2cccc3ccc(O)cc23)c1`?
Tb PGK inh: inactive; FEN1 inhibitor: inactive; GLS inhibitor: 6.3µM; GLS hit conf: inactive; HRP GOx counter: inconclusive; HEK293 tox: inactive

Results for Cc1ccc(S(=O)(=O)Nc2ccc(O)c3ccccc23)c(C)c1 ?
BLM inh: inactive; Tb PGK inh: inactive; FEN1 inhibitor: inconclusive; GLS inhibitor: 7.9µM; APEX1 inh: inactive; GLS hit conf: inconclusive; HRP GOx counter: inactive; HEK293 tox: inactive

Results for Cc1ccc(NC(=O)Cn2c(=O)n(CCC(C)C)c(=O)c3cccnc32)cc1C ?
BLM inh: inactive; Tb PGK inh: inactive; FEN1 inhibitor: inactive; GLS inhibitor: inactive

What do the screens show for `Cc1oc2c(cc(NS(=O)(=O)c3ccc(Cl)cc3)c3ccccc32)c1C(=O)O`?
BLM inh: inactive; Tb PGK inh: inactive; FEN1 inhibitor: inactive; GLS inhibitor: 16µM; APEX1 inh: inactive; GLS hit conf: inconclusive; HRP GOx counter: inactive; HEK293 tox: inactive

What do the screens show for `CCN(CC)S(=O)(=O)c1ccc(NS(=O)(=O)c2cccc(C)c2)cc1`?
BLM inh: inactive; Tb PGK inh: inactive; RECQ1 inh: inactive; FEN1 inhibitor: inactive; GLS inhibitor: inconclusive; APEX1 inh: inactive; GLS hit conf: inactive; HRP GOx counter: inactive; HEK293 tox: inactive

How did Cc1ccc(S(=O)(=O)Nc2cc(Cl)c(O)c3ncccc23)cc1 do in these assays?
BLM inh: inactive; Tb PGK inh: inactive; FEN1 inhibitor: inconclusive; GLS inhibitor: 7.1µM; APEX1 inh: inactive; GLS hit conf: inconclusive; HRP GOx counter: inactive; HEK293 tox: inconclusive

How did COc1ccc(NS(=O)(=O)c2cc(NC(=O)[C@H](C)NC(N)=O)ccc2N2CCCC2)cc1 do in these assays?
Tb PGK inh: inactive; FEN1 inhibitor: inactive; GLS inhibitor: 16µM; APEX1 inh: inactive; GLS hit conf: inactive; HRP GOx counter: inconclusive; HEK293 tox: inactive

How did Cc1ccc(S(=O)(=O)Nc2cc(C)c(O)c(Sc3n[nH]c(C)n3)c2)cc1 do in these assays?
BLM inh: inactive; Tb PGK inh: inactive; FEN1 inhibitor: inactive; GLS inhibitor: 10µM; APEX1 inh: inactive; GLS hit conf: inconclusive; HRP GOx counter: inconclusive; HEK293 tox: inactive

From PubChem BioAssay
